# According to ChEMBL document CHEMBL1157539, “Thousands of chemical starting points for antimalarial lead identification” (Nature, 2010):
# Test system: Plasmodium falciparum
# Assay: GSK_TCMDC: Inhibition of Plasmodium falciparum 3D7 in whole red blood cells, using parasite LDH activity as an index of growth. Test compounds present at 2uM
# Assay type: functional
row,Compound,Inhibition [%]
1,COc1ccc2ncc(F)c(CCN3CCC[C@H](CNCc4ccc5c(n4)NC(=O)CS5)C3)c2n1.Cl,96
2,O=C(/C=C/c1ccc(Cl)cc1)NCCCCCN1CCC(c2c[nH]c3ccccc23)CC1,99
3,CCCOc1ccc(N2C(N)=NC(N)=NC2(C)C)cc1.Cl,97
4,CC1CN(c2cnn(Cc3cccc(NC(=O)Nc4cccc(C(F)(F)F)c4)c3)c(=O)c2Cl)CC(C)N1.O=C(O)C(F)(F)F (stereo unspecified),96
5,Cc1cc(NC(=O)NCCN2CCC(NC(=O)c3ccc(C(F)(F)F)cc3)CC2)c2ccccc2n1.O=C(O)C(F)(F)F,98
6,Cc1ccc(Nc2nc(C)cc(NC3CC3)n2)cc1,97
7,CS(=O)(=O)NCCCNCc1cccc(-c2ccc(-c3nc4cc(C(F)(F)F)ccc4[nH]3)cc2)c1.O=C(O)C(F)(F)F,100
8,O=C(Nc1ccc(OC2CCN(Cc3ccc(F)cc3)C2)c(Cl)c1)c1ccsc1.O=C(O)C(F)(F)F (stereo unspecified),98
9,COc1cc(C)cc(CN2CCC(Cc3ccccc3)CC2)c1O,97
10,Cc1cc(C(F)(F)F)cc(-n2ncc(-c3ccc(C(=O)NCCNCc4ccccc4)cc3)c2N)n1.O=C(O)C(F)(F)F,91
11,CO/C(=C\C=C\c1cc2cc(Cl)c(Cl)cc2[nH]1)C(=O)NCCCN1CCCC[C@H]1C,100
12,Nc1cc(-c2ccc(-c3cccs3)s2)nc2ccccc12,100
13,CCOC(=O)NCC(=O)Nc1cccc(-c2cccc(-c3nc4cccc(C)c4[nH]3)c2)c1,88
14,O=C(Nc1cccc(C(F)(F)F)c1)c1cccc(S(=O)(=O)NCC2CCCN2CC2CCCCC2)c1.O=C(O)C(F)(F)F (stereo unspecified),97
15,C#CC(C)(CO)N1CCCC1 (stereo unspecified),95
16,CC(C)N1CCN(C(CN2CCN(CCCOc3ccccc3-c3ccccc3)CC2)c2ccc(F)cc2)CC1.Cl (stereo unspecified),100
17,O=C(NCCN1CCCCC1)c1ccc(Nc2nccc(Nc3ccc(Oc4ccccc4)cc3)n2)cc1,100
18,CC(C)CNCc1ccc(-c2ccc(CN(C(=O)NCCc3ccccc3)C3CCN(Cc4ccccc4)CC3)cc2)cc1.O=C(O)C(F)(F)F,98
19,CCC(C)NCCC(c1ccccc1)c1ccccc1O.Cl (stereo unspecified),97
20,COc1ccc2nccc([C@@H](O)CN3CCC(NCC(O)Cc4ccccc4)CC3)c2c1.O=C(O)C(=O)O (stereo partly specified),98
21,CC(C)(C)c1nn(-c2ccccc2)c2[nH]c(=O)c(CNC3CCCCC3)cc12,83
22,Cc1cc(N2CCCC2)nc(Nc2ccc(NC(=O)COc3ccccc3)cc2)n1,100
23,CN(C)CCOc1ccc(NC(=O)NC(C)(C)c2nc(-c3ccc(Cl)c(O)c3)c(-c3ccncc3)[nH]2)cc1.Cl,98
24,CCCCCCCn1c(=N)n(CC(O)c2ccc(Cl)c(Cl)c2)c2ccccc21.Cl (stereo unspecified),98
25,O=C(Nc1cccc(-c2csc(NC(=O)c3ccc4ccccc4c3)n2)c1)c1ccc2ccccc2c1,89
26,CCC(=O)c1c(C)n(-c2ncnc3c2nc(C)n3-c2ccc(C)cc2C)c2ccccc12,96

# Test system: Plasmodium falciparum
# Assay: GSK_TCMDC: Inhibition of Plasmodium falciparum Dd2 in whole red blood cells, using parasite LDH activity as an index of growth. Test compounds present at 2uM
# Assay type: functional
row,Compound,Inhibition [%]
1,CCN1CCC(N(Cc2ccc(-c3ccc(C(F)(F)F)cc3)cc2)C(=O)Cn2c(CCc3cccc(F)c3F)cc(=O)c3cn(C)nc32)CC1.O=C(O)C(O)C(O)C(=O)O,87
2,CC(C)Cn1c(Sc2ccc(C#N)c([N+](=O)[O-])c2)nnc1-c1cccc(Cl)c1,95
3,O=[N+]([O-])c1cccc(C=NNc2nc(=Nc3ccccc3)[nH]c(=Nc3ccccc3)[nH]2)c1,55
4,Cc1cc(=NN=Cc2ccccc2F)c2ccccc2[nH]1,81
5,O=C(CNC(=O)c1ccc(O)cc1)Nc1ccc(-c2cccc(-c3nc4cc(C(F)(F)F)ccc4[nH]3)c2)cc1,47
6,Br.CCCC1N=C(N)N=C(N)N1c1ccc(C)c(C)c1 (stereo unspecified),0
7,CC(C)C[C@@H](C(=O)Nc1ccc(Cc2ccc(NC(=O)[C@H](CC(C)C)N(C)C(=O)OC(C)(C)C)cc2)cc1)N(C)C(=O)OC(C)(C)C,57
8,COc1ccc(-c2ccc(NC(=O)c3cccc(Cl)c3)cc2)cc1CN1CCCC1.O=C(O)C(F)(F)F,84
9,OC(CNCCc1ccccc1)Cn1c2ccc(Cl)cc2c2cc(Cl)ccc21 (stereo unspecified),96
10,Fc1ccc(Nc2ccnc3cc(-c4cccc(CN5CCCCC5)c4)ccc23)c(Cl)c1,58
11,Br.CCCCCCn1c2c(c(=N)c3c1CCC3)CCC2,83
12,COc1ccc(-c2nonc2NC(=O)c2cccc(Cl)c2)cc1OC,63
13,COc1cc(CN=C(S)NN=C(C)c2ccccn2)cc(OC)c1OC,92
14,COc1ccc2nccc([C@@H](O)CN3CCC(NCc4cc5c(F)ccc(F)c5[nH]4)CC3)c2n1.CS(=O)(=O)O,76
15,COc1ccc2ncc(F)c(CCN3CCC[C@H](CNCc4ccc5c(n4)NC(=O)CS5)C3)c2n1.Cl,34
16,O=C(/C=C/c1ccc(Cl)cc1)NCCCCCN1CCC(c2c[nH]c3ccccc23)CC1,15
17,CCCOc1ccc(N2C(N)=NC(N)=NC2(C)C)cc1.Cl,2
18,CC1CN(c2cnn(Cc3cccc(NC(=O)Nc4cccc(C(F)(F)F)c4)c3)c(=O)c2Cl)CC(C)N1.O=C(O)C(F)(F)F (stereo unspecified),74
19,Cc1cc(NC(=O)NCCN2CCC(NC(=O)c3ccc(C(F)(F)F)cc3)CC2)c2ccccc2n1.O=C(O)C(F)(F)F,75
20,Cc1ccc(Nc2nc(C)cc(NC3CC3)n2)cc1,15

row,Compound,Inhibition [%]
1,CS(=O)(=O)NCCCNCc1cccc(-c2ccc(-c3nc4cc(C(F)(F)F)ccc4[nH]3)cc2)c1.O=C(O)C(F)(F)F,85
2,O=C(Nc1ccc(OC2CCN(Cc3ccc(F)cc3)C2)c(Cl)c1)c1ccsc1.O=C(O)C(F)(F)F (stereo unspecified),95
3,COc1cc(C)cc(CN2CCC(Cc3ccccc3)CC2)c1O,94
4,Cc1cc(C(F)(F)F)cc(-n2ncc(-c3ccc(C(=O)NCCNCc4ccccc4)cc3)c2N)n1.O=C(O)C(F)(F)F,9
5,CO/C(=C\C=C\c1cc2cc(Cl)c(Cl)cc2[nH]1)C(=O)NCCCN1CCCC[C@H]1C,91
6,Nc1cc(-c2ccc(-c3cccs3)s2)nc2ccccc12,50
7,CCOC(=O)NCC(=O)Nc1cccc(-c2cccc(-c3nc4cccc(C)c4[nH]3)c2)c1,35
8,O=C(Nc1cccc(C(F)(F)F)c1)c1cccc(S(=O)(=O)NCC2CCCN2CC2CCCCC2)c1.O=C(O)C(F)(F)F (stereo unspecified),2
9,C#CC(C)(CO)N1CCCC1 (stereo unspecified),1
10,CC(C)N1CCN(C(CN2CCN(CCCOc3ccccc3-c3ccccc3)CC2)c2ccc(F)cc2)CC1.Cl (stereo unspecified),96
11,O=C(NCCN1CCCCC1)c1ccc(Nc2nccc(Nc3ccc(Oc4ccccc4)cc3)n2)cc1,91
12,CC(C)CNCc1ccc(-c2ccc(CN(C(=O)NCCc3ccccc3)C3CCN(Cc4ccccc4)CC3)cc2)cc1.O=C(O)C(F)(F)F,62
13,CCC(C)NCCC(c1ccccc1)c1ccccc1O.Cl (stereo unspecified),74
14,COc1ccc2nccc([C@@H](O)CN3CCC(NCC(O)Cc4ccccc4)CC3)c2c1.O=C(O)C(=O)O (stereo partly specified),6
15,CC(C)(C)c1nn(-c2ccccc2)c2[nH]c(=O)c(CNC3CCCCC3)cc12,76
16,Cc1cc(N2CCCC2)nc(Nc2ccc(NC(=O)COc3ccccc3)cc2)n1,86
17,CN(C)CCOc1ccc(NC(=O)NC(C)(C)c2nc(-c3ccc(Cl)c(O)c3)c(-c3ccncc3)[nH]2)cc1.Cl,98
18,CCCCCCCn1c(=N)n(CC(O)c2ccc(Cl)c(Cl)c2)c2ccccc21.Cl (stereo unspecified),100
19,O=C(Nc1cccc(-c2csc(NC(=O)c3ccc4ccccc4c3)n2)c1)c1ccc2ccccc2c1,35
20,CCC(=O)c1c(C)n(-c2ncnc3c2nc(C)n3-c2ccc(C)cc2C)c2ccccc12,78
